According to PubChem BioAssay (NCI):
The panel holds about 83,000 compounds, 20% with a hit somewhere; the sample as a whole holds those more often.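 Single-dose data. Exposure time 48 hours. Values below 10 considered active.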 Unmarked numbers belong to inactive results. Activity calls are given as the source filed them.

System: HCT-15 colon
Test: NCI-60 one-dose screen, 48 h (100 = growth as untreated, 0 = no growth, -100 = all killed)
Details: 10 µM unless noted

| SMILES | growth |
| --- | --- |
| CCCCC1COc2cccc3c(SCC(=O)N(C)c4cccc(Cl)c4)cc[n+]1c23 (centres undefined) | 101% |
| COc1ccc(-c2c(N)n[nH]c2-c2ccccc2O)cc1OC | 115% |
| CCOC(=O)c1sc(-c2ccc(OS(=O)(=O)c3ccc(C(C)(C)C)cc3)c(C=O)c2)nc1C | 12.5% |
| Cc1nc(Nc2ccc(NC(=S)Nc3ccccc3)cc2)nc2nc(Nc3ccc(S(=O)(=O)O)cc3)[nH]c(=O)c12 | 127% |
| COc1ccc(/C=C2\COc3ccc(O)cc3C2=O)c(OC)c1 | 34.4% |
| COc1ccc(/C(C)=C(\c2ccc(Cl)cc2)c2ccc(OCCCN(C)C)cc2)cc1F | 7.7% (active) |
| Cc1nc(Nc2ccc(NC(=S)Nc3ccccc3)cc2)c2ccccc2n1 | 101% |
| C=C1C(=O)O[C@H]2[C@H]1CC/C(COC(=O)/C=C\C(=O)NCc1ccc(Cn3c(=O)sn(-c4ccc(OC)cc4)c3=O)cc1)=C\CC[C@@]1(C)O[C@@H]21 | -58.1% (active) |
| CN(C)CCn1cc(-c2ccc3c(Nc4ccc(CC(=O)Nc5cccc(F)c5)cc4)ncnc3c2)cn1 | 22.1% [30 µM] |
| COc1cc(/C=C/c2nc(Nc3ccc(S(=O)(=O)Nc4cc(C)on4)cc3)c3ccccc3n2)ccc1O | 31.8% |
| COc1ccc(/C(C)=C(\c2ccc(Cl)cc2)c2ccc(OCCN3CCCC3)cc2)cc1F | 1.16% (active) |
| Cc1nc(Nc2ccc(S(=O)(=O)Nc3cc(C)on3)cc2)c2ccccc2n1 | 99.1% |
| COc1ccc(OC)c(/C=C2\COc3ccc(O)cc3C2=O)c1 | 78.5% |
| CCN(CC)CCOc1ccc(/C(=C(\C)c2ccc(F)c(OC)c2)c2ccc(Cl)cc2)cc1 | 2.58% (active) |
| O[C@H]1CO[C@H]2[C@@H]1OC[C@@H]2Oc1ccc(Nc2ccnc(Nc3ccc(O[C@H]4CO[C@H]5[C@@H]4OC[C@@H]5O)c(Cl)c3)n2)cc1Cl | 26.4% |
| CC(=O)Nc1ccc(-c2cc3c(NCc4ccc(F)cc4)ncnc3s2)cc1 | 88.8% |
| C/C(Cc1ccc(Cl)cc1)=C(/c1ccc(Cl)cc1)c1ccc(OCCN(C)C)cc1 | 2.19% (active) |
| C=C1C(=O)O[C@H]2[C@H]1CC/C(COC(=O)/C=C\C(=O)NCc1ccc(Cn3c(=O)sn(CCCC)c3=O)cc1)=C\CC[C@@]1(C)O[C@@H]21 | -29.8% (active) |
| Cc1nc(Nc2cccc(NC(=O)Nc3ccc(Cl)cc3)c2)c2ccccc2n1 | 77% |
| COc1ccc(/C=C2\COc3ccc(O)c(O)c3C2=O)c(OC)c1 | 16.8% |

| SMILES | growth |
| --- | --- |
| CCN(CC)CCOc1ccc(/C(=C(\C)c2ccc(OC)c(F)c2)c2ccc(Cl)cc2)cc1 | 7.79% (active) |
| C=C1C(=O)O[C@H]2[C@H]1CC/C(COC(=O)/C=C\C(=O)NCc1ccc(Cn3c(=O)sn(-c4ccc(C#N)cc4)c3=O)cc1)=C\CC[C@@]1(C)O[C@@H]21 | -33.9% (active) |
| CN(C)CCN1C(=O)c2cccc3c(-c4ccc(-c5nc6c7ccccc7c7ccccc7c6[nH]5)cc4)ccc(c23)C1=O | 102% |
| c1ccc([P+](CCCc2n(Cc3ccc4ccccc4c3)c3ccccc3[n+]2Cc2ccc3ccccc3c2)(c2ccccc2)c2ccccc2)cc1 | 85.5% |
| CCCCS(=O)(=O)Oc1ccc(-c2nc(C)c(C(=O)OCC)s2)cc1C=O | 50.6% |
| CCCCN(Cc1ccc(C(=O)NO)cc1)C(=O)Nc1ccc(OCCCCCCCCCn2cc(CCCCC(=O)N[C@H](C(=O)N3C[C@H](O)C[C@H]3C(=O)NCc3ccc(-c4scnc4C)cc3)C(C)(C)C)nn2)cc1 | 88.7% |
| COc1ccc(/C(C)=C(\c2ccc(Cl)cc2)c2ccc(OCCN3CCCCCC3)cc2)cc1F | -23.9% (active) |
| C=C1C(=O)O[C@H]2[C@H]1CC/C(COC(=O)/C=C\C(=O)NCc1ccc(Cn3c(=O)sn(-c4ccc(Cl)cc4)c3=O)cc1)=C\CC[C@@]1(C)O[C@@H]21 | -33.8% (active) |
| O[C@H]1CO[C@H]2[C@@H]1OC[C@@H]2Oc1ccc(Nc2nc(Nc3ccc(F)c(Cl)c3)ncc2F)cc1Cl | 90.8% |
| O=C(CCc1nc(-c2cccc(Cl)c2)no1)Nc1ccccn1 | 95.2% |
| COc1ccc(Cn2cnc3cc(C(=O)Nc4cccc5ccccc45)ccc32)c(OC)c1 | 3.1% [30 µM] (active) |
| Cc1nc(Nc2ccc(N)cc2)c2ccccc2n1 | 89.4% |
| COc1cccc(/C=C2\COc3ccc(O)cc3C2=O)c1OC | 45.4% |
| CC(C)c1ccc(NC(=O)Cc2ccc(Nc3ncnc4cc(-c5cnn(CCN(C)C)c5)ccc34)cc2)cc1 | -53.1% [30 µM] (active) |
| O=C1c2cccc3c(-c4ccc(-c5nc6c7ccccc7c7ccccc7c6[nH]5)cc4)ccc(c23)C(=O)N1CCN1CCNCC1 | 40.9% |
| O=C1/C(=C/c2ccc([N+](=O)[O-])cc2)COc2ccc(O)c(O)c21 | -45.9% (active) |
| Cn1ccnc1C(=O)/C=C/c1ccc(C(=O)Nc2ccc(S(F)(F)(F)(F)F)cc2)cc1 | 3.65% (active) |
| COc1ccc(OC)c(C(=O)Nc2cccc(-c3cc(=O)c4ccccc4o3)c2)c1 | 93.4% |
| C=C1C(=O)O[C@H]2[C@H]1CC/C(COC(=O)/C=C\C(=O)NCc1ccc(Cn3c(=O)sn(CCCI)c3=O)cc1)=C\CC[C@@]1(C)O[C@@H]21 | -38% (active) |
